Structures are written as SMILES. A number with no mark means an inactive call.

This test has as its system Vero E6 infected with SARS-CoV-2. Nature of the test: SARS-CoV-2 infection rate relative to infected DMSO; higher = more infection, active = 60 or less. As to conditions: 24 h.
For the molecule `CCCc1cc(C)[nH]c(=O)c1CNC(=O)c1cc(-c2ccc(N3CCN(C(C)C)CC3)nc2)cc2c1cnn2C(C)C` (10 µM), the SARS-CoV-2 infection rate was 110%.

For `CC[C@@H](C)CNCC(=O)N1CCc2sccc2[C@@H]1COc1cccc(C)c1` (10 µM), the SARS-CoV-2 infection rate is 58.5% (active).

With `CC(C)(O)CS(=O)(=O)Nc1ccc2c(c1)CCN(C(=O)COc1cccnc1)C2` [Nampt-IN-1] (10 µM), the SARS-CoV-2 infection rate was 104%.

In the case of `CCCOc1ccc2[nH]cc(C3=CCNCC3)c2n1` (10 µM), the SARS-CoV-2 infection rate is 96%.

As for `Nc1ncnc2c1C(=O)N(c1ccc([C@H]3CC[C@H](CC(=O)O)CC3)cc1)CCO2` (10 µM), the SARS-CoV-2 infection rate is 92.5%.

For the molecule `COC(=O)N[C@H](C(=O)N1CCC[C@H]1C(=O)Nc1ccc([C@@H]2CC[C@@H](c3ccc(NC(=O)[C@@H]4CCCN4C(=O)[C@@H](NC(=O)OC)C(C)C)cc3)N2c2ccc(C(C)(C)C)cc2)cc1)C(C)C` [ombitasvir] (10 µM), the SARS-CoV-2 infection rate is 113%.

`CCCCCCCCCC(=O)O[C@H]1CC[C@H]2[C@@H]3CCC4=CC(=O)CC[C@@H]4[C@H]3CC[C@]12C` [Nandrolone decanoate] (10 µM): the SARS-CoV-2 infection rate was 103%.

`NC(=O)CN1CCCC1=O` [piracetam] (10 µM): the SARS-CoV-2 infection rate is 96.5%.

On to `NC1CCN(c2nc3c(cc2F)c(=O)c(C(=O)O)cn3-c2ccc(F)cc2F)C1` (stereo not given) [tosufloxacin] (10 µM), for which the SARS-CoV-2 infection rate was 112%.

For the molecule `C=C1C(=O)O[C@@H]2/C=C(\C)CC/C=C(\C)CC[C@@H]12` [costunolide] (10 µM), the SARS-CoV-2 infection rate is 78.5%.

In the case of `CCNC(C)CN1CCc2c(c(=O)oc3ccccc23)C1` (stereo not given) (10 µM), the SARS-CoV-2 infection rate is 98%.

Take `N#Cc1cccc(-c2c[nH]c3ncnc(N4CCOCC4)c23)c1` (10 µM): the SARS-CoV-2 infection rate is 108%.

Turning to `CCC(=O)N1CCOc2c(cc(-c3ccc(OC)c(OC)c3)cc2OC[C@H]2CCCN(C)C2)C1` (0.833333 µM), the SARS-CoV-2 infection rate is 98.5%.

Take `CN(C(=O)/C=C/c1ccoc1)[C@@H]1CC[C@@]2(O)[C@H]3Cc4ccc(O)c5c4[C@@]2(CCN3CC2CC2)[C@H]1O5` [nalfurafine] (10 µM): the SARS-CoV-2 infection rate was 108%.

Take `CC(=O)O[C@H]1CC[C@@]2(C)C(=CC[C@@H]3[C@@H]2CC[C@]2(C)C(=O)CC[C@@H]32)C1` [prasterone-acetate] (10 µM): the SARS-CoV-2 infection rate is 110%.

Turning to `CCC[C@H](N[C@H]1CCc2cc(F)cc(F)c2C1)C(=O)Nc1cn(C(C)(C)CNCC(C)(C)C)cn1` (10 µM), the SARS-CoV-2 infection rate is 102%.

For the molecule `O=S(=O)(N[C@H]1CC[C@@](c2cc(F)ccc2F)(S(=O)(=O)c2ccc(Cl)cc2)CC1)C(F)(F)F` (10 µM), the SARS-CoV-2 infection rate is 104%.

In the case of `Cc1ccc2nc(N)[nH]c(=O)c2c1Sc1ccncc1` [nolatrexed] (10 µM), the SARS-CoV-2 infection rate was 108%.

Turning to `Cn1c(CNc2ccc(C(=N)N)cc2)nc2cc(C(=O)N(CCC(=O)O)c3ccccn3)ccc21` [dabigatran] (10 µM), the SARS-CoV-2 infection rate is 96%.

`O=C(Nc1cnc(Cl)nc1)c1ccc(F)c(F)c1` (10 µM): the SARS-CoV-2 infection rate was 101%.

As for `CNCC[C@@H](Oc1ccccc1C)c1ccccc1` [atomoxetine] (10 µM), the SARS-CoV-2 infection rate is 102%.

With `CSc1ccc(OCc2ncc([N+](=O)[O-])n2C)cc1` [fexinidazole] (10 µM), the SARS-CoV-2 infection rate was 114%.

On to `CCS(=O)(=O)N(C)[C@@H]1c2cc(C#N)ccc2OC(C)(C)[C@H]1O.CCS(=O)(=O)N(C)[C@H]1c2cc(C#N)ccc2OC(C)(C)[C@@H]1O` (racemic) [chromanol-(+/-)] (10 µM), for which the SARS-CoV-2 infection rate was 98.5%.

Consider `O=c1cc(-c2ccccc2)oc2cc(O)c(O)c(O)c12` [baicalein] (10 µM), for which the SARS-CoV-2 infection rate is 85%.

Consider `CSc1ccc(C(=O)/C=C/c2cc(C)c(OC(C)(C)C(=O)O)c(C)c2)cc1` [elafibranor] (10 µM), for which the SARS-CoV-2 infection rate is 110%.

In the case of `C=C1CC[C@H](O)C/C1=C/C=C1\CCC[C@]2(C)[C@@H]([C@H](C)CCCC(C)C)CC[C@@H]12` [cholecalciferol] (10 µM), the SARS-CoV-2 infection rate was 96.5%.

Turning to `Cc1ccc(S(=O)(=O)Nc2ccc3c(c2)c(C(=O)C(F)(F)F)cn3CC(=O)N[C@@H](CC(C)C)C(=O)O)cc1` (10 µM), the SARS-CoV-2 infection rate was 104%.

Regarding `CCCCc1nc(Cl)c(C(=O)O)n1Cc1ccc(-c2ccccc2-c2nn[nH]n2)cc1` [carboxylosartan] (10 µM), the SARS-CoV-2 infection rate is 106%.

For `Cc1cccc(/C=N/Nc2cc(N3CCOCC3)nc(OCCc3ccccn3)n2)c1` (10 µM), the SARS-CoV-2 infection rate was 43.5% (active).

Turning to `CC(C)CCNC(=O)[C@H](CC(C)C)NC(=O)[C@H]1O[C@@H]1C(=O)O` [loxistatin-acid] (10 µM), the SARS-CoV-2 infection rate is 88%.

On to `CC(C)c1nc(CN(C)C(=O)N[C@H](C(=O)N[C@@H](Cc2ccccc2)C[C@H](O)[C@H](Cc2ccccc2)NC(=O)OCc2cncs2)C(C)C)cs1` [ritonavir] (10 µM), for which the SARS-CoV-2 infection rate is 104%.

For `O=C(CBr)N1CC([N+](=O)[O-])([N+](=O)[O-])C1` (10 µM), the SARS-CoV-2 infection rate was 116%.

Consider `CC(C)Cc1ccc(C(C)C(=O)NO)cc1` (stereo not given) [ibuproxam] (10 µM), for which the SARS-CoV-2 infection rate is 93.5%.

`CCc1cc(C(N)=S)ccn1` [ethionamide] (10 µM): the SARS-CoV-2 infection rate is 102%.

As to `CCCCOc1c(C(=O)c2c(F)cc(C)cc2F)c[nH]c2nncc1-2` (10 µM), the SARS-CoV-2 infection rate is 104%.

Take `CN(C)CCOC(=O)C(c1ccccc1)C1(O)CCCC1` (stereo not given) [cyclopentolate] (10 µM): the SARS-CoV-2 infection rate is 93%.

Consider `OCCN1CCN(CC/C=C2/c3ccccc3Sc3ccc(Cl)cc32)CC1` [zuclopenthixol] (0.833333 µM), for which the SARS-CoV-2 infection rate was 110%.

Regarding `Oc1cccc(-c2c3nc(c(-c4cccc(O)c4)c4ccc([nH]4)c(-c4cccc(O)c4)c4nc(c(-c5cccc(O)c5)c5ccc2[nH]5)CC4)C=C3)c1` [temoporfin] (0.833333 µM), the SARS-CoV-2 infection rate was 111%.

Consider `C=C(C)[C@@H]1CC[C@]2(C(=O)O)CC[C@]3(C)[C@H](CC[C@@H]4[C@@]5(C)CC[C@H](O)C(C)(C)[C@@H]5CC[C@]43C)[C@@H]12` [betulinic-acid] (10 µM), for which the SARS-CoV-2 infection rate is 108%.

In the case of `CC(C)C[C@H](NC(=O)[C@H](CCCCN)NC(=O)[C@H](CCCNC(=N)N)NC(=O)[C@H](C)NC(=O)[C@H](CO)NC(=O)[C@H](CCCCN)NC(=O)[C@H](CCCNC(=N)N)NC(=O)[C@H](C)NC(=O)CNC(=O)[C@@H](NC(=O)[C@H](Cc1ccccc1)NC(=O)CNC(=O)CNC(=O)[C@@H](N)Cc1ccccc1)[C@@H](C)O)C(=O)N[C@@H](C)C(=O)N[C@@H](CC(N)=O)C(=O)N[C@@H](CCC(N)=O)C(=O)O` [orphanin-fq] (10 µM), the SARS-CoV-2 infection rate is 112%.
